Test results: the supplement of paper PMC6555819

System: LXRb homodimer (NR concentration 270 nM)
Experiment: PBM binding z-score (relative to random genomic background probes); higher = stronger binding; sequences stand for … in GC…GCGATTGACAGCGTAGAATGAAGG
Outline: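 Scanned fluorescence from custom Agilent 4×180K protein-binding microarrays was regression-normalized. Binding z-scores use random background probes as reference. Ligand-free nuclear receptor dimers were incubated on the arrays for 1 h and detected with antibodies against each partner (one per run).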

Sequence	PBM binding z-score
ACTATTAGTTGAGACGAGGACAACCGATAGGTTG	0.49
GGTATTAGTTGAAAGGGCAACCGAATGATTCTCG	0.907
CCGACTGGGGCAAGGGTACCATAACGCACAGCCA	-1.39
CGTCCAAGGTCAGCAGGTCAGTGACAGCGACGTG	-0.142
CAAGCTAGGTCACGAAAGGTCAAAGTCGAATGAC	2.75
TAGCCTAGGTCATGCGGGCCATTATAGTGTCGGC	-0.482
CAAACTAGGTCACCGGAAGGTCAAAGACCGCATG	1.03
TCATATAGGTAAATGCTAGGTGAAAGCCCGATCT	-0.102
CTCGAAAGGTCGTGCTCAGGCGAGTATACCAAAC	-0.132
GCTAGTTGGTCAGTAAAAGTTCACACACCGGTCG	0.297
CCGACTGGGGCATAAGGTTACCTTAAGCCAGCCC	-1.36
TAGCCTAGGTCATTCAGGGGCCAGTAAAGAAAGC	0.778
CATACTGGGTCAGCTAGGCCAGAGTAGGGACGGC	-0.198
CAGCCTAGGTCAGTGCCAGTATAGGAGGAACGTT	-0.648
TCTCGGAGGACACGAAAGGTCAGATCTCGACATC	0.385
CAAACTAGGTCAAAGGTCCAAGTCGAGCCAACCA	0.0587
CAAACTAGGTCCAAGGTCAAAGTCGAGCCAACCA	0.508
